Data taken from the supplement of paper PMC6555819.

Legend:
Test in all cases: PBM binding z-score (relative to random genomic background probes); higher = stronger binding; sequences stand for … in GC…GCGATTGACAGCGTAGAATGAAGG
[1] = test system: FXR:RXRa (NR concentration 270 nM, RXRa partner concentration 90 nM)
Procedure, shortened: (§1)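 The probes on custom Agilent 4×180K protein-binding microarrays were double-stranded, with 34-nt variable regions bearing direct-repeat seeds, single-nucleotide variants, half-site ablations and random human genomic background sequences. Incubation lasted 1 h with ligand-free nuclear receptor dimers in PBS pH 7.4, 2% milk, 0.02% Triton X-100, 1 mM DTT, 0.2 mg/mL BSA and 0.4 mg/ml salmon testes DNA. Antibodies against each partner (one per run) detected bound dimers, and fluorescence scans were regression-normalized. Binding z-scores take the random background probes as reference.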

[2] = test system: LXRa:RXRa (NR concentration 270 nM, RXRa partner concentration 90 nM)
Procedure, shortened: as §1

[3] = test system: LXRa homodimer (NR concentration 270 nM)
Procedure, shortened: as §1

[4] = test system: LXRb:RXRa (NR concentration 270 nM, RXRa partner concentration 90 nM)
Procedure, shortened: as §1

[5] = test system: LXRb homodimer (NR concentration 270 nM)
Procedure, shortened: as §1

[6] = test system: PPARa:RXRa (NR concentration 270 nM, RXRa partner concentration 90 nM)
Procedure, shortened: as §1

[7] = test system: PPARg:RXRa (NR concentration 180 nM, RXRa partner concentration 90 nM)
Procedure, shortened: as §1

[8] = test system: PPARg:RXRa 270nM:90nM, anti-RXR (NR concentration 270 nM, RXRa partner concentration 90 nM)
Procedure, shortened: as §1

[9] = test system: PPARg:RXRa 30nM:10nM, anti-RXR (NR concentration 30 nM, RXRa partner concentration 10 nM)
Procedure, shortened: as §1

[10] = test system: PPARg:RXRa 90nM:30nM, anti-RXR (NR concentration 90 nM, RXRa partner concentration 30 nM)
Procedure, shortened: as §1

Sequence | PBM binding z-score [1] | PBM binding z-score [2] | PBM binding z-score [3] | PBM binding z-score [4] | PBM binding z-score [5] | PBM binding z-score [6] | PBM binding z-score [7] | PBM binding z-score [8] | PBM binding z-score [9] | PBM binding z-score [10]
GCTACCAGGCCATTTGGGTCACTCAATGACGGGC | 0.22 | 0.0663 | -0.549 | 0.301 | -0.419 | 1.57 | 0.923 | 0.744 | -0.356 | 0.658
AATTCAGGGTCATCGTAGGCCAGAGTACGCACAG | 7.63 | 6.71 | 4.2 | 5.55 | 2.29 | 6.2 | 7.36 | 7.02 | 3.49 | 5.72
CCAGACAGGTGAGAGGTAACTCAGTCTGGTACGC | -0.0103 | 0.206 | -0.48 | 0.237 | -0.589 | 1.97 | 2.93 | 4.15 | 1.95 | 3.82
TCAGATAGGTAATACAGGTGAAAGTCGGCATCTA | 0.862 | 1.41 | 0.032 | 0.889 | 0.0501 | 1.72 | 0.936 | 2.37 | 4.15 | 3.25
GGAACGAGGGCAAAGTCGATAGCATCTGTCGACG | 0.356 | 0.379 | -0.902 | -0.096 | -0.476 | 1.74 | 1.97 | 2.58 | 0.954 | 2.36
ACTAGCTGGTCAGCTGAGGTCACACACAATTCGG | 3.62 | 3.57 | 2.15 | 3.21 | -0.0797 | 3.58 | 1.76 | 2.01 | 0.341 | 0.958
GCATATAGGTAATACAGGGTGAAAGTCCGATTGT | 0.317 | 0.746 | -0.223 | 0.369 | -0.0682 | 1.92 | 1.44 | 1.47 | 0.819 | 0.965
AGAATGAGGTTACCCAAGATCAGGGAAACGCTTG | 1.63 | 5.76 | -0.558 | 2.48 | -0.333 | 3.05 | 2.29 | 2.2 | 0.837 | 1.49
AGAATGAGGTTATACGAAGATCAGGGAAGAAAGT | 2.26 | 1.67 | -0.199 | 1.54 | -0.139 | 3.25 | 1.68 | 1.8 | 0.749 | 1.51
ACTTTCGGGTCAACGAGGTTATAGCACGCGTATA | 6.38 | 5.02 | 0.999 | 4.56 | 1.45 | 5.52 | 4.94 | 5.18 | 2.34 | 4.34
CCTAGCAGGCCAGGGTCACTAAAGCATTTCGCTT | 1.78 | 1.59 | -0.472 | 1.78 | -1.37 | 3.06 | 0.442 | 1.2 | -0.365 | 0.422
AGAATGAGATTATACGTAGATCAGGGAAGAAAGT | -0.225 | -0.715 | -0.134 | -0.538 | -0.345 | -0.566 | 1.09 | -0.183 | 0.419 | -0.327
TCATATAGGTAAATGCTAGGTGAGAGTCCGATCT | -0.733 | 0.512 | -0.251 | 0.0109 | -0.13 | 1.05 | 0.622 | 1.86 | 3.39 | 2.64
CCGACTGGGGCGGAAAGGTTACCATACCATCCGG | 0.516 | 0.85 | 0.0346 | 1.23 | -0.589 | 2.08 | 1.41 | 2.7 | 0.707 | 1.99
AGTCAAAGTTCATCTAGGTAACGTACGATATGCT | 6.96 | 6.13 | 5.65 | 3.91 | 1.59 | 5.05 | 6.7 | 6.46 | 3.66 | 5.86
TCCTGTAGATCAGCAGGTTAAGAAAGCTGGCCAA | 0.47 | 0.36 | -0.398 | 0.304 | -0.639 | 0.87 | -0.289 | 1.6 | 2.43 | 1.83
CCTATTAGTTGACCATAAGGGCAGCCGAAGCTCG | 0.542 | -0.0359 | 0.036 | 0.218 | 0.392 | 0.0636 | 0.126 | 0.442 | -0.292 | -0.0917
TAGCCTAGGTCATTGGGCCGGTATAGTACGCATC | 4.26 | 2.99 | 0.765 | 2.23 | 0.429 | 3.43 | 2.46 | 2.72 | 0.313 | 1.53
TAGCCTAGGTCGGATCGGGCCAGTATACGCTATA | -0.358 | -0.506 | -0.432 | -0.741 | -0.754 | -0.324 | 0.0462 | -0.371 | -0.755 | -0.538
TCATATAGGTAATTGCTAGGTGAAAGTCCGATCT | 0.86 | 0.654 | 0.0873 | 0.781 | 0.17 | 1.41 | 0.771 | 2.36 | 3.67 | 3.02
TCTAGTTGCTCACGGAGGTCACACACGACGGGTA | 2.59 | 3.1 | 1.86 | 3.22 | 0.53 | 3.62 | 1.55 | 2.79 | 3.16 | 2.76
TAGAGTAGGTTAGTCGGGGCATTCAGCCAACATA | 0.871 | 0.485 | 0.155 | 0.87 | 1.54 | 1.16 | 0.583 | 1.65 | 0.884 | 1.33

Sequence | PBM binding z-score [1] | PBM binding z-score [2] | PBM binding z-score [3] | PBM binding z-score [4] | PBM binding z-score [5] | PBM binding z-score [6] | PBM binding z-score [7] | PBM binding z-score [8] | PBM binding z-score [9] | PBM binding z-score [10]
TAGCCTAGGTCATGCGGGCCGGTATAGTGTCGGC | 4.25 | 3.22 | 0.206 | 1.43 | -0.202 | 3.19 | 1.89 | 2.45 | 0.149 | 1.79
ATCGAAAGGTCGAGGTGAATATAGAGAAAGGGAA | 4.19 | 3.5 | 0.21 | 2.79 | 0.889 | 4.65 | 3.91 | 3.97 | 1.51 | 2.95
CGTATTAGTTGACCATAAGGGCAACCGAAGCTCG | 0.6 | 0.437 | 0.259 | 0.258 | 0.134 | 0.617 | 0.684 | 0.523 | -0.0743 | 0.805
AGTCAAAGTTCAGAACGAGGTAACGTAAAGCACG | 4.06 | 3.73 | 1.34 | 1.78 | 0.533 | 3.26 | 4.48 | 4.72 | 1.77 | 4.12
AGAACGAGGGCACGCTGAGTTGACAGCAGAGTAG | 0.953 | 0.796 | -0.526 | 0.312 | -1.2 | 2.46 | 2.25 | 1.73 | 0.191 | 0.731
ATCTCTAGGTTACAAGTTCAGTGAAAGAGAGGAC | 1.64 | 2.33 | 1.68 | 1.55 | 1.77 | 2.51 | 2.72 | 3.25 | 1.77 | 2.97
CCTGCTAGGTCACTGGTCAGCTAAAGCAGCTCGC | 3.06 | 2.12 | -0.0651 | 1.42 | 0.0623 | 3.29 | 3.55 | 4.04 | 1.31 | 3.18
CCTTCTGGGCCATCAGGTCATTGATATCAACGTT | 1.65 | 1.19 | 0.846 | 1.44 | 0.0435 | 2.69 | 2.21 | 3.33 | 1.09 | 2.63
AGTCAAGGTTCACTAGGTAACGTAAGATTCAGCT | 3.03 | 3.03 | 0.713 | 1.93 | 0.445 | 3.59 | 4.38 | 4.46 | 1.58 | 3.65
GGACCAAGGTGAATAGGTCGTTGATGAGTAGGCG | 0.798 | 0.779 | -0.0064 | 0.446 | -0.809 | 2.28 | 1.47 | 1.59 | 0.243 | 0.903
TGTGCTAGGTCAACGATGGTCAGCTAATCTGCTA | 3.38 | 2.67 | -0.0277 | 1.54 | 0.116 | 3.1 | 2.68 | 2.4 | 0.195 | 1.68
TCTAGCACGCCAGAGGGTCACTCAAGAGGTACGG | 1.04 | 1.11 | -0.323 | 0.821 | -0.814 | 2.01 | 0.836 | 1.13 | 1.71 | 1.2
GGAACGAGGGCTAGTTGATAGCAGAGTTTGATGG | -0.569 | -0.717 | -0.679 | -0.908 | -0.992 | -0.745 | 0.203 | -0.227 | -0.133 | -0.567
GCTGCTATGTCAGGTTGGTCAGCTAACGGGTACG | -0.0269 | -0.171 | -0.277 | -0.513 | -0.58 | -0.327 | -0.164 | -0.401 | -0.739 | -0.312
GCATATAGGTAAAACAAGGTGAAAGTCCGATTGT | 1.15 | 2.03 | -0.3 | 0.461 | -0.664 | 1.96 | 1.32 | 1.69 | 0.57 | 1.14
CAAACTAGGTCACCGGAAGGTCAAAGGCCGCATG | 6.24 | 5.81 | 4.23 | 5.17 | 1.01 | 6.34 | 9.9 | 7.75 | 6.27 | 7.97
GGAACGAGGGCAAAGTTGATACCATCTGTCGACG | 1.54 | 1.06 | 0.172 | 1.17 | -0.157 | 4.04 | 6.72 | 6.85 | 6.52 | 7.6
ACAGACAGGTGATGAACGTAACTCAGGCTATCAT | -0.0915 | -0.174 | 0.0611 | -0.231 | -0.49 | -0.156 | 0.922 | -0.0111 | 0.477 | -0.194
TCTTGTAGATGAAGCAGGTTAAGAAAGCCTGAGT | 0.563 | -0.122 | -0.489 | 0.276 | -0.649 | 0.511 | -0.527 | 0.925 | 2.72 | 1.69
TTTGCTAGGTCAACGATGGTCAGCTAATCTGCTA | 3.71 | 4.07 | 1.84 | 2.07 | -0.0738 | 3.59 | 3.4 | 3.77 | 1.38 | 2.86
GCGACTGGGGCAAAGCAGGTTCCCATAAGGTTGG | -0.34 | -0.649 | -0.593 | -0.596 | -1.21 | 0.522 | 0.609 | 0.847 | -0.583 | 0.203
ACTATCAGTTGAGACGAGGGCAACCGATAGGTTG | 0.189 | 0.0109 | -0.515 | -0.348 | -0.0586 | 0.26 | 0.645 | 0.00158 | 0.149 | -0.0981
